# MenB inh: inhibitors of Mycobacterium tuberculosis MenB enzyme; MenB enzyme assay, absorbance read-out; inhibition, % (concentration not given with the values); 100,000 compounds, 0.43% hits; AID 540299; P9WNP5; in the data active = inhibition above about 21%, passing the limit was not always enough
# AID504770: E. coli YBA685 growth inhibition, screen for V. cholerae RctB inhibitors | AID 504770 | 130,000 compounds, 0.27% hits | z-score (concentration not given with the values) | E. coli YBA685 rctB-dependent plasmid, OD600 growth, 3 h; stronger effect = lower value; in the data active = z-score below about -2, passing the limit was not always enough
# Polio RdRp inh: poliovirus RNA polymerase inhibition; P03300; poliovirus polymerase elongation, fluorescence polarization; stronger effect = lower value; AID 588519; % elongation, % (compound at 16.7 µg/mL); 150,000 compounds, 0.66% hits; in the data active = % elongation below about 90%
# Target sequence (P03300 1749-2209 limits assumed): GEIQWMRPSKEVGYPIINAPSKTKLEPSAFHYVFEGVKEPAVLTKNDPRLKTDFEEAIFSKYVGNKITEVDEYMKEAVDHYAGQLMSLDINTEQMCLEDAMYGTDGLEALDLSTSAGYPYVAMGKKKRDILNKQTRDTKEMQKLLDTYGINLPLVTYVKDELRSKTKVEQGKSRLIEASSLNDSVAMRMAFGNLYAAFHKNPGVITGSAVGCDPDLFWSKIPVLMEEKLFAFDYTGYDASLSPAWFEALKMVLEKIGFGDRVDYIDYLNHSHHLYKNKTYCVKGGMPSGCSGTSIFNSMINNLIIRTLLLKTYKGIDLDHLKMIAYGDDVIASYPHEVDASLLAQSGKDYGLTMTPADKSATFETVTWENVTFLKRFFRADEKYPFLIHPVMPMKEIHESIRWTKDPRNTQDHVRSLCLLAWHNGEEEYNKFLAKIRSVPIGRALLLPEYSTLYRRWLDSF
# Mtb MbtI inh: MbtI salicylate synthase inhibition | P9WFX0 | inhibition, % (concentration not given with the values) | 100,000 compounds, 0.89% hits | purified MbtI enzyme, fluorescence intensity read-out | AID 493033; in the data active = inhibition mostly above about 56%, no sharp cut-off; inactive = mostly below about 77%
# * hit, by the source's call; . = no result given; ! = not confirmed by another sample. Shown are actives, neighbours in structure and some others; about 1.5% of the full set was active somewhere.
SMILES,MenB inh,AID504770,Polio RdRp inh,Mtb MbtI inh
CCOC(=O)C1CCCN(Cn2nnn(-c3ccc(OC)cc3)c2=S)C1 (stereo not given),11.4,0.55,79.0*,62.8*
O=C(Nc1ccc(F)cc1)C(Sc1nnc(C2CC2)o1)c1ccccc1 (stereo not given),-3.6,-0.4,96.0,54.9*
Cc1c(-c2nc(-c3ccccc3)no2)nnn1-c1ccc(F)c(Cl)c1,.,.,81.0*,.
O=C(Cc1ccccc1)Nc1sc2c(c1C(=O)Nc1ccc(Cl)cc1)CCCC2,.,.,71.0*,.
Cc1ccc(-c2noc(-c3c[nH]c4ccc(S(=O)(=O)NC(C)C)cc4c3=O)n2)cc1,-5.3,0.35,101.0,67.2
O=C(N1CCOCC1)N1CCN(c2ccccc2F)CC1,-14.4,0.05,102.0,2.3
COc1ccc(N2CCN(S(C)(=O)=O)CC2)cc1,39.7*,0.6,101.0,-2.1
O=C1C=CC(=O)C(CCC2=CC(=O)C=CC2=O)=C1,14.2,0.6,101.0,98.1*
CC(C)n1c(-c2cccc(Br)c2)nc2ccccc21,-4.6,-1.05,101.0,-59.1
O=C(N/N=C1/C(=O)c2cccc3cccc1c23)c1ccncc1,-32.2,0.3,89.0*,3.4
N#Cc1c(N2CCCC2)nc(N)c2c(N)nc(N3CCCC3)cc12,3.0,-0.45,74.0*,-41.2
Clc1ccc(Cn2nnc3ccccc32)cc1Cl,-66.0,1.35,104.0,-1.1
COCc1cc(C)nc2sc3c(=O)[nH]c(-c4ccccc4O)nc3c12,4.1,-0.65,100.0,.
COc1ccccc1CNC(=O)C1CCCN(C(=O)N2CCOc3ccccc32)C1 (stereo not given),0.1,0.6,101.0,-73.5
CC(C)(C)C(=O)Nc1ccc2c(c1)OCO2,.,2.3,102.0,-3.5
CCC(C)(C)C(=O)Nc1nnc(COC)s1,33.0*,0.25,101.0,9.5
Cc1c(CCNC(=O)c2cc(S(=O)(=O)N(C)C)c(Cl)cc2Cl)c2ccccc2n1C,-11.3,0.25,89.0*,.
Cc1cc(C(=O)CC2=C(O)CC(C)(C)CC2=O)c(C)n1Cc1cccs1,-0.2,-0.95,103.0,4.5
CCC(=O)Nc1nc2ccccc2s1,.,-0.05,.,7.8
NNC(=O)C1CCN(c2ncc(C(F)(F)F)cc2Cl)CC1,-11.1,-0.7,104.0,-10.5
COC(=O)C(C)N1C(=O)S/C(=C/c2ccc(N3CCCCCC3)o2)C1=O (stereo not given),-47.4,-0.4,75.0,53.2*
CN(C)CCN(C(=O)c1ccco1)c1nc2cc3c(cc2s1)OCO3,7.2,0.15,102.0,-1.6
C[CH2][Hg][S]c1ccccc1C(=O)O,5.8,-5.4*,100.0,-47.3
O=S1NN(c2ccccc2)S(=O)NN1c1ccccc1 (stereo not given),-67.9,-0.95,72.0*,7.0
CC(NC(=O)c1ccc(-c2ccccc2)cc1)C(=O)O (stereo not given),28.9*,-1,103.0,3.3
SMILES,MenB inh,AID504770,Polio RdRp inh,Mtb MbtI inh
CN(C)CCN1CCNCC1,34.3*,1.05,103.0,-0.8
CCc1ccc(C2=CC(=O)C=CC2=O)cc1,1.8,-0.15,102.0,43.1
NC(=O)C1CCN(Cc2ccccc2)CC1,-0.6,-0.1,100.0,-14.0
Nc1ccc(I)cc1C(=O)O,4.8,-0.75,98.0,.
CCOc1ccc(C(=O)CSc2nc3ccccc3s2)cc1,.,-0.6,.,.
CC(CNS(=O)(=O)c1ccccc1)(c1ccccc1)N1CCCCC1 (stereo not given),.,-4.1*,100.0,-8.8
CCOc1cc(C=C2C(=O)NC(=O)NC2=O)cc(Cl)c1O,-53.5,-1.1,79.0,32.8
NC1=CC(=O)c2ccccc2C1=O,-65.5,-2.35*,88.0*,66.2
Cc1ccc(NC(=O)CSc2nc(C)cc(C)c2C#N)cc1,40.5*,1.05,98.0,2.5
O=C(Cc1nc2ccccc2s1)c1ccccc1,.,-1.1,72.0*,-7.5
O=C(Cc1cnn(-c2ccccc2)c1)c1ccc(O)c(O)c1O,-6.6,0.65,100.0,81.6*
COc1ccc(-c2cc(C(=O)Oc3ccc(Cl)cc3)c3ccccc3n2)cc1,.,.,105.0,.
O=c1[nH]c(NCCO)c(I)c(=O)[nH]1,.,-1.2,.,68.1*
O=C(c1cccnc1Nc1ccccc1F)N1CCCCC1,38.8*,1.1,100.0,8.4
Cc1ccc(SC#N)c(N)n1,.,-2.5*,.,.
O=C1CC(NC(=O)c2ccc(Cl)cc2)C(=O)N1 (stereo not given),.,-0.1,102.0,78.8*
O=C(c1cc(-c2ccccc2)c(N2CCOCC2)s1)N1CCC2(CC1)OCCO2,-2.5,-0.85,98.0,16.1

# Screening results deposited in PubChem BioAssay by ICCB-Longwood Screening Facility, Harvard Medical School.
